Laboratory results: PubChem BioAssay AID651871 (Sanford-Burnham Center for Chemical Genomics, 2012)

test system: HL-1; experiment: cardiomyocyte survival under oxidative or metabolic stress – cell-based, panel, H9c2 and HL-1, ATP luminescence, set 2, SAR follow-up (AID 651871); settings: H9c2/HL-1 cardiomyocytes, 2-deoxyglucose stress, with 2-deoxyglucose, run 13, at 79 µM (top of the series);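 further: cells exposed to stressor for 2 h before ATP readout; reference of the scale not given here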

Question: With `COc1ccc2c(c1OC)C(=O)N1c3ccccc3C(=O)N(Cc3cccc(Cl)c3Cl)C21` (stereo not drawn) as the compound, how does the activity (protection/inhibition) read?
Answer: Its activity (protection/inhibition) is -9.86%.

Question: Which activity (protection/inhibition) does the source give for `COc1ccc2nc(-c3cc(OC)c(OC)c(OC)c3)cc(C(=O)NCC(=O)Nc3ccc(C(C)=O)cc3)c2c1` here?
Answer: The activity (protection/inhibition) was 55.5%.

Question: How did the activity (protection/inhibition) turn out when `CCOC(=O)c1cccc(NC(=O)CNC(=O)c2cc(-c3cc(OC)c(OC)c(OC)c3)nc3ccccc23)c1` was run?
Answer: The activity (protection/inhibition) was 66.6%.
